# From PubChem BioAssay (EPA / NIEHS)
# Where “and” joins values, the source holds several entries; their conditions need not be identical. Identical values can stand only once. Calls of active or inactive are those of the source. Rule for the calls: active = hit-call score of the fitted dose curve at least 0.9, where 1 is the maximum; inactive = score below 0.9.
# Read-out: Interleukin-8 (IL8), CXCL8 (gene 3576)
# Assay: BSK_MyoF_IL8: BioMAP Diversity Plus: MyoF Assay for Interleukin-8 (IL8) Biomarker Activity (AID 2284261)
# Conditions: primary human lung fibroblasts
# Procedure: BSK_MyoF is a cell-based, multiplexed-readout assay that uses lung fibroblasts, […], with measurements taken at 24 hours after chemical dosing in a microplate: 96-well plate.BSK_MyoF_IL8 is an assay component measured in the BSK_MyoF assay. It measures IL-8 antibody related to regulation of gene expression using ELISA technology.Data from the assay component BSK_MyoF_IL8 was analyzed at the endpoint, BSK_MyoF_IL8, in the positive analysis fitting direction relative to DMSO as the negative control and baseline of activity. Using a type of binding reporter, gain or loss-of-signal activity can be used to understand protein changes. To generalize the intended target to other relatable targets, this assay endpoint is annotated to the 'cytokine' intended target family, where the subfamily is 'interleukins'.
# The levels of cell surface (or secreted, indicated by the prefix "s") biomarker endpoints were measured by ELISA. Overt cytotoxicity to cells in confluent adherent cultures (all systems other than the BT system) was assessed by measuring total protein levels using sulforhodamine B (SRB) staining in parallel cultures at the time of biomarker measurements, indicated as SRB endpoints. For proliferation assays for adherent cell types, individual cell types are cultured at sub-confluence and relative cell numbers quantified by SRB staining at time points optimized for each system (48 h: 3C and CASM3C systems; 72 h: BT and HDF3CGF systems; 96 h: SAg system). SRB was performed by staining cells with 0.1% SRB after fixation with 10% TCA and reading wells at 560 nm.Viability and proliferation of PBMC (T cells) was quantified by Alamar Blue reduction for the SAg and BT systems. For PBMC viability (referred to as PBMC Cytotoxicity within the assay endpoint names), cells were plated (75,000/well in a 96-well plate) and then chemical samples added for 1 h before addition of activators, SEB and TSST-1 (20 ng/mL final concentration each). Cells were incubated for 90 h. Then, Alamar Blue (20 uL/well) (Invitrogen, Cat DAL1100) was added for 6 h, and the plates were read with a fluorescence microplate reader at 546/580 nm (excitation/emission). For PBMC proliferation, cells were plated and activated as above but incubated for only 16 h prior to addition of Alamar Blue. Plates were read after 6 h.
SMILES,AC50,outcome
C=CC(=O)OCC(F)(F)C(F)(F)C(F)(F)COC(=O)C=C,16.5 µM (active) and 14.3 µM (active),
Cc1cc(C)c(O)c(C(C)(C)C)c1,,inactive
Cc1ccc(O)c(-n2nc3ccccc3n2)c1,,inactive
FC(F)(F)C(F)(F)C(F)(F)C(F)(F)C(F)(F)C(F)(F)CC[Si](Cl)(Cl)Cl,,inactive
Cc1cc(O)c(C(C)(C)C)cc1C(C)(C)C,32.8 µM (active),
FC(F)(F)C(F)(F)C(F)(F)C(F)(F)C(F)(F)C(F)(F)C(F)(F)CCI,,inactive
CCN(CC)c1ccc(N=Nc2ccccc2)cc1,5.41 µM (active),
OCC(O)CC(F)(F)C(F)(F)C(F)(F)C(F)(F)F (stereo not given),,inactive
CN(C(=O)C(F)(F)C(F)(F)C(F)(F)F)[Si](C)(C)C,,inactive
OCCCCC(F)(F)C(F)(F)C(F)(F)C(F)(F)F,,inactive
O=C(O)CCC(F)(F)C(F)(F)C(F)(F)F,,inactive
NC(=O)C(F)(F)C(F)(F)C(F)(F)F,,inactive
CCOC(C=C(C)CCC=C(C)C)OCC,,inactive
O=C=Nc1cccc2c(N=C=O)cccc12,,inactive
C[C@]12CC[C@H]3C(=CCc4cc(O)ccc43)[C@@H]1CCC2=O,,inactive
OCC(F)(F)C(F)(F)C(F)(F)C(F)(F)C(F)(F)C(F)(F)C(F)(F)C(F)(F)CO,,inactive
O=C(Cl)C(F)(F)C(F)(F)C(F)(F)C(F)(F)C(F)(F)C(F)(F)C(F)(F)F,,inactive
OCC(O)CC(F)(F)C(F)(F)C(F)(F)C(F)(F)C(F)(F)C(F)(F)C(F)(F)C(F)(F)F (stereo not given),,inactive
CCN(CC)c1ccc(C=O)cc1,,inactive
CO[Si](C)(CCC(F)(F)C(F)(F)C(F)(F)C(F)(F)C(F)(F)C(F)(F)F)OC,,inactive

SMILES,AC50,outcome
NC(O)(C(F)(F)F)C(F)(F)F,,inactive
Nc1cc([N+](=O)[O-])cc(Cl)c1O,,inactive
NCC(F)(F)C(F)(F)C(F)(F)C(F)(F)C(F)(F)C(F)(F)F,,inactive
C=C(C)C(=O)OCC(F)(F)C(F)(F)C(F)(F)C(F)F,,inactive
O=C(O)C(F)(F)C(F)(F)C(F)(F)C(F)(F)C(F)(F)C(F)(F)C(F)F,,inactive
CC1=CC2C3C=CC(C3)C2C1C (stereo not given),,inactive
FC(F)(F)C(F)(F)C(F)(F)CC1CO1 (stereo not given),,inactive
Cc1ccc(S(=O)(=O)C(I)I)cc1,,inactive
CCOC(=O)CC(=O)C(F)(F)C(F)(F)F,,inactive
OCCCC(F)(F)C(F)(F)C(F)(F)C(F)(F)C(F)(F)C(F)(F)C(F)(F)C(F)(F)F,11.9 µM (active) and 9.9 µM (active),
O=S(=O)(O)CCC(F)(F)C(F)(F)C(F)(F)C(F)(F)C(F)(F)C(F)(F)C(F)(F)C(F)(F)F,,inactive
O=C(O)CCC(F)(F)C(F)(F)C(F)(F)C(F)(F)C(F)(F)C(F)(F)C(F)(F)F,,inactive
NS(=O)(=O)C(F)(F)C(F)(F)C(F)(F)C(F)(F)C(F)(F)C(F)(F)F,,inactive
O=S(=O)(Cl)C(F)(F)C(F)(F)C(F)(F)C(F)(F)C(F)(F)C(F)(F)C(F)(F)C(F)(F)F,,inactive
O=C(O)C(F)(F)OC(F)(F)C(F)(F)OC(F)(F)C(F)(F)OC(F)(F)F,,inactive
O=C(c1ccccc1)c1ccc(O)cc1O,,inactive
Cc1cnccn1,,inactive
OC(O)C(F)(F)C(F)(F)F,,inactive
O=C(F)C1(F)C(F)(F)C(F)(F)C(F)(F)C(F)(F)C1(F)F,,inactive
NCC(F)(F)C(F)(F)C(F)(F)C(F)(F)C(F)(F)C(F)(F)C(F)(F)C(F)(F)F,,inactive
